We go through 36 compounds from the supplement of paper PMC11172423.

The test relates to Falciformispora senegalensis CBS197.79. Briefly: growth relative to untreated control; higher = less inhibition, active = 20 or less. The settings on record: 25 µM. An outline of the steps:
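Growth was expressed as metabolic activity relative to the untreated growth control, with both corrected using a blank of medium plus dye. Hyphal fragments of M. mycetomatis MM55 or F. senegalensis CBS197.79 were suspended to 68–72% transmission at 660 nm in colourless RPMI 1640 containing L-glutamine and MOPS. In 96-well plates they were exposed to compound at 100 or 25 µM for 7 days at 37 °C, and viability was read with MTS (2 h, 490 nm) or resazurin (600 nm).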
For the compound `CNC(=O)c1cc(-c2n[nH]c3ccc(-c4nc(C5CCCN5)n[nH]4)cc23)ccc1F` (stereo unspecified), the growth is 105% (inactive).
In the case of `CO[C@H]1C[C@@H]2CC[C@@H](C)[C@@](O)(O2)C(=O)C(=O)N2CCCC[C@H]2C(=O)O[C@H]([C@H](C)C[C@@H]2CC[C@@H](O)[C@H](OC)C2)CC(=O)[C@H](C)/C=C(\C)[C@@H](O)[C@@H](OC)C(=O)[C@H](C)C[C@H](C)/C=C/C=C/C=C/1C`, the growth is 103% (inactive).
Under `CC(C)Nc1ncc2nc(Nc3cc(Cl)cc(C(F)(F)F)c3)n(C3CCNCC3)c2n1` stands 90.2% (inactive).
Turning to `OCCN1CCc2nc(NCc3ccc(F)cc3F)nc(NC34CC(C3)C4)c2CC1`, the growth is 69.4% (inactive).
Under `Cc1c2c(n3c(nc4ccccc43)c1C#N)N(CCN(C)C)CC2` stands 64.5% (inactive); under `Oc1nc2ccccc2n1C1CCN(CCCC(c2ccc(F)cc2)c2ccc(F)cc2)CC1`, 101% (inactive).
Take `CO[C@H]1C[C@H](O[C@@H]2/C(C)=C/C[C@@H]3C[C@@H](C[C@]4(CC[C@H](C)[C@@H](C5CCCCC5)O4)O3)OC(=O)[C@@H]3C=C(C)/C(=N/O)[C@H]4OC/C(=C\C=C\[C@@H]2C)[C@]43O)O[C@@H](C)[C@@H]1O`: the growth was 97.5% (inactive).
Under `COC(=O)N[C@H](C(=O)N[C@@H](Cc1ccccc1)[C@@H](O)CN(Cc1ccc(-c2ccccn2)cc1)NC(=O)[C@@H](NC(=O)OC)C(C)(C)C)C(C)(C)C` stands 114% (inactive).
Under `O[C@@H](c1cc(C(F)(F)F)nc2c(C(F)(F)F)cccc12)[C@H]1CCCCN1` stands 8.55% (active).
On to `CCCCN(CCCC)CC(O)c1cc(Cl)cc2c1-c1ccc(Cl)cc1/C2=C/c1ccc(Cl)cc1` (stereo unspecified), for which the growth was 98.7% (inactive).
In the case of `CN(C)CCCN1c2ccccc2Sc2ccc(Cl)cc21`, the growth is 22.7% (inactive).
Under `CC(=O)Nc1ccc(NC(=O)c2cc(-c3ccc(C)cc3O)n[nH]2)cc1` stands 81.7% (inactive); under `c1cc(N2CCC(CN3CCOCC3)CC2)c2sccc2n1`, 79% (inactive); under `CS(=O)(=O)NC1CCN(C(=O)c2ccc(Nc3nccc(-c4cc(Cl)cc(C(F)(F)F)c4)n3)cc2)C1` (stereo unspecified), 93.2% (inactive).
Under `CCN(CC)C(=O)/C(C#N)=C/c1cc(O)c(O)c([N+](=O)[O-])c1` stands 99% (inactive); under `c1ccc(Nc2cc(Nc3cc(-c4ccccc4)[nH]n3)nc3ccnn23)cc1`, 67.4% (inactive).
Under `CS(=O)(=O)N1CCC(NC(=O)c2cc3ccc(C(F)(F)F)cc3[nH]2)CC1` stands 90.8% (inactive).
On to `CCC(CC)COC(=O)[C@H](C)NP(=O)(OC[C@H]1O[C@@](C#N)(c2ccc3c(N)ncnn23)[C@H](O)[C@@H]1O)Oc1ccccc1` (stereo partly specified), for which the growth was 109% (inactive).
Regarding `Clc1ccc2ncc(-c3cccc(NC4CCNC4)n3)n2c1` (stereo unspecified), the growth was 92% (inactive).
With `CCCCc1nc(Cl)c(CO)n1Cc1ccc(-c2ccccc2-c2nn[nH]n2)cc1`, the growth is 105% (inactive).
In the case of `Cc1ccc(-c2cc(C(F)(F)F)nn2-c2ccc(S(N)(=O)=O)cc2)cc1`, the growth is 102% (inactive).
Under `COc1ccc2c(O[C@@H]3C[C@H]4C(=O)N[C@]5(C(=O)NS(=O)(=O)C6CC6)C[C@H]5/C=C\CCCCN(C)C(=O)[C@@H]4C3)cc(-c3nc(C(C)C)cs3)nc2c1C` stands 103% (inactive); under `CN(C)CCCN1C(=O)c2[nH]nc(-c3ccc(Cl)cc3O)c2C1c1ccc(Cl)cc1` (stereo unspecified), 83.3% (inactive); under `Cc1cc(C)c2cc(C(=O)N[C@@H](C)c3ccccc3)[nH]c2c1`, 86.1% (inactive).
Turning to `CC(C)(C)c1nn(-c2ccc(Cl)cc2)c2[nH]c(=O)c(CNCc3ccc4c(c3)OCO4)cc12`, the growth is 72.1% (inactive).
As for `Cc1noc(C2CN(C(=O)c3ccc(Nc4nccc(-c5ccc(Cl)cc5)n4)cc3)C2)n1`, the growth is 73.8% (inactive).
As for `CC(C)CN(C[C@@H](O)[C@H](Cc1ccccc1)NC(=O)O[C@H]1CO[C@H]2OCC[C@H]21)S(=O)(=O)c1ccc(N)cc1`, the growth was 97.7% (inactive).
Under `CCOc1ccccc1NC(=O)Cn1c(=O)n(Cc2ccccc2)c(=O)c2c(C)c(C(=O)N(C)C)sc21` stands 92.1% (inactive).
Under `C[C@H](CS)C(=O)N1CCC[C@H]1C(=O)O` stands 109% (inactive); under `COc1ccc(-c2nc3c(NCc4ccccc4)nccc3[nH]2)c(OC)c1`, 63.7% (inactive); under `COc1ccc(CCNc2nccc(-c3cc(Cl)cc(C(F)(F)F)c3)n2)cc1`, 87.1% (inactive).
Under `CC(C)(C)Nc1ncc2nc(Nc3cccc(C(F)(F)F)c3)n(CC3CCNCC3)c2n1` stands 92.9% (inactive); under `CCOC(=O)NCCOc1cnn(Cc2ccccc2)c(=O)c1`, 91.1% (inactive); under `CCOc1ccc(-c2ccnc(Nc3cncc(OC)c3)n2)cc1C#N`, 100% (inactive).
Consider `O=C(c1ccc(Nc2nccc(-c3ccc(C(F)(F)F)c(Cl)c3)n2)cc1)N1CC(O)C1`, for which the growth was 97.7% (inactive).
Under `C[C@H]1c2cccc(O)c2C(=O)C2=C(O)[C@]3(O)C(O)=C(C(N)=O)C(=O)[C@@H](N(C)C)[C@@H]3[C@@H](O)[C@@H]21` stands 108% (inactive).
